{"source": "PubChem BioAssay AID434964", "about": "(The Scripps Research Institute Molecular Screening Center, 2010)", "note": "The list shows a part of the results. Calls of active or inactive are those of the source.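 The calls were made as follows: active = average activation exceeds primary screen hit cutoff (cut at about 21% in these data); inactive = the rest.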", "data": [{"target": "Vasopressin V1a receptor (Homo sapiens) (UniProt P37288)", "sequence (P37288 whole entry, looked up)": "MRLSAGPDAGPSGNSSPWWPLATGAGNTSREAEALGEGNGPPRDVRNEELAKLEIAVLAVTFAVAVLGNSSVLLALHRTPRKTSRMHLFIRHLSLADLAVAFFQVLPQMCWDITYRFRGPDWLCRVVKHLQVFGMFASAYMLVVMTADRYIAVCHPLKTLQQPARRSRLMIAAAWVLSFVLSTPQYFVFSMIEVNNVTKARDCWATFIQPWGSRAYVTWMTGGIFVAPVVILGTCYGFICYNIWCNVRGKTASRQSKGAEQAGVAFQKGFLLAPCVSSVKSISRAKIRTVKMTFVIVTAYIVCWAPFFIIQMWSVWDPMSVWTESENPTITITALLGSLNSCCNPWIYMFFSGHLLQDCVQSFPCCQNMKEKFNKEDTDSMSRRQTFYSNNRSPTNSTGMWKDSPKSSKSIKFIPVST", "test": "activators of vasopressin V1R in CHO cells – cell-based, Fluo-8 calcium fluorescence, confirmation (AID 434964);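 also: peak over basal fluorescence ratio during a 100 s FLIPR read; 0% = DMSO only wells and 100% = 3 nM vasopressin wells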", "conditions": "agonist, at 3 µM, stronger effect = higher value", "values": [{"smiles": "Cc1cc(C)c(/C=C2\\C(=O)Nc3ccccc32)[nH]1", "activation": "40.5% (active)"}, {"smiles": "CCN(CC)c1ccc(/C=N/NC(=O)c2cnccn2)c(O)c1", "activation": "10.5% (inactive)"}, {"smiles": "O=C(CN1CCN(c2cccc(Cl)c2)CC1)Nc1ccc(S(=O)(=O)N2CCOCC2)cc1", "activation": "3.06% (inactive)"}, {"smiles": "CC1(C)S[C@@H]2[C@H](N=CN3CCCCCC3)C(=O)N2[C@H]1C(=O)O", "activation": "0.2% (inactive)"}, {"smiles": "O=C(c1ccccc1)c1ccc(OCC(O)CN2CCCC2)cc1", "note": "(stereo not drawn)", "activation": "-0.08% (inactive)"}, {"smiles": "CCN(CC)c1ccc2cc(C(N)=O)/c(=N\\NC(=O)c3ccncc3)oc2c1", "activation": "21.7% (active)"}, {"smiles": "O=c1c2cc(Br)ccc2nc(-c2cccc(Cl)c2)n1O", "activation": "31.8% (active)"}, {"smiles": "Fc1cccc(Cl)c1COc1ccc(-c2nnco2)cc1", "activation": "2.1% (inactive)"}]}]}
